# The supplement of paper PMC12340641
# Counter-ions that a name gives are not always drawn.
# System: HEK293FT dCK*-IKZF1
# Test: relative growth recovery (pomalidomide 10 uM = 100%, DMSO = 0%); higher = more growth rescue (IKZF1 fusion degradation)
# Conditions: compound concentration: 5 uM; AraC concentration: 0.3 uM; overnight pretreatment + 4 days AraC
# Method in brief: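 HEK293FT cells stably expressing an engineered deoxycytidine kinase–IKZF1 fusion were seeded at 300 per well in 384-well plates and given 5 μM compound 2 h later. After overnight incubation at 37 °C, a nucleoside suicide substrate at 0.3 μM was added with medium for 4 days, and on day 5 Hoechst 33342-stained nuclei were counted by whole-well imaging. Growth recovery was normalised per plate between a reference degrader and vehicle, set to 100% and 0% respectively, and the values are means of duplicates run on different days.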
row,Compound,relative growth recovery [%]
1,c1ccc(CNc2nc(NCc3ccccc3)c3ccccc3n2)cc1,-4.85
2,COc1ccc(-c2nc3cc(C4=NNC(=O)CC4C)ccc3[nH]2)cc1 (stereo not given) [Pimobendan (Vetmedin)],-0.495
3,CCC(C)c1ccc(NC(=O)Cn2cnc3c2c(=O)n(C)c(=O)n3C)cc1 (stereo not given),1.29
4,NC(=O)NC(=O)Cc1ccccc1,-2.01
5,CNC(=O)Nc1ccc(-c2nc(N3CC4CCC(C3)O4)c3cnn(C4CCC5(CC4)OCCO5)c3n2)cc1,-13.5
6,COc1c(C/C=C(\C)CCC(=O)O)c(O)c2c(O)occ2c1C [Mycophenolic Acid],-9.99
7,CCCCC1OC(=O)c2ccccc21 (stereo not given) [Butylphthalide],1.08
8,CCN(CC)CCCC(C)Nc1ccnc2cc(Cl)ccc12 (stereo not given),-9.51
9,CC[n+]1c(-c2ccccc2)c2cc(N)ccc2c2ccc(N)cc21,-12.2
10,Clc1ccc(COC(Cn2ccnc2)c2ccc(Cl)cc2Cl)cc1 (stereo not given) [Econazole Nitrate],4.02
11,O=C(/C=C/c1ccc(O)cc1)c1ccc(O)cc1O [Isoliquiritigenin],-1.02
12,CCSc1ccc2c(c1)N(CCCN1CCN(C)CC1)c1ccccc1S2 [thiethylperazine],1.55
13,Clc1cccc(Cl)c1CSc1nnc(-c2cnccn2)s1 [yoda-1],-4.05
14,Cc1cc(C2CCCCC2)n(O)c(=O)c1 [Ciclopirox],-11.9
15,COc1cccc2c(O)c3c(O)c4c(c(O)c3c(O)c12)=C(O[C@H]1C[C@H](N)[C@H](O)[C@H](C)O1)C[C@](O)(C(C)=O)C=4 [Daunorubicin HCl],-13.9
